# Screen size: about 39,000 compounds; about 3,300 (8.5%) were called active. The list comes from a sample in which actives are over-represented; it also holds similar structures and randomly drawn compounds.
# Test system: HepG2
# Assay: cytotoxicity call (relative viability < 0.9)
# Conditions: 10 µM
row,SMILES,cytotoxicity call
1,N[C@@H]1CC[C@@H](CCn2cc(-c3ccccn3)nn2)O[C@H]1CO,inactive
2,COCC#Cc1ccc([C@@H]2[C@@H](CO)N3C(=O)CN(C(=O)C4CCOCC4)C[C@@H]23)cc1,inactive
3,NC(=O)c1nnn(Cc2ccccc2)c1N,inactive
4,COCC(=O)Nc1ccc2c(c1)C(=O)N(C)[C@@H]1CC[C@H](CC(=O)N3CCc4ccccc4C3)O[C@H]1CO2,inactive
5,Cc1noc(C)c1NC(=O)Nc1ccc2c(c1)C(=O)N([C@@H](C)CO)C[C@H](C)[C@H](CN(C)Cc1ccncc1)OCCCC[C@H](C)O2,inactive
6,C[C@@H]1CCCCO[C@H](CN(C)Cc2ccc(C(F)(F)F)cc2)[C@H](C)CN([C@H](C)CO)C(=O)c2cc(NS(=O)(=O)c3ccc(Cl)cc3)ccc2O1,active
7,C[C@H](CO)N1C[C@H](C)[C@@H](CN(C)C(=O)C2CC2)OCc2cnnn2CCCC1=O,inactive
8,C[C@H]1CN([C@@H](C)CO)S(=O)(=O)c2ccc(Br)cc2O[C@H]1CN(C)C(=O)Cc1ccccc1,active
9,C[C@@H]1CN([C@@H](C)CO)C(=O)c2cc(NC(=O)Cc3ccccc3)ccc2O[C@@H](C)CCCCO[C@@H]1CN(C)C(=O)CCC(F)(F)F,inactive
10,CC(C)NC(=O)Nc1ccc2c(c1)C(=O)N([C@@H](C)CO)C[C@@H](C)[C@@H](CN(C)Cc1ccc(Oc3ccccc3)cc1)O2,inactive
11,O=C(CCCCCNC(=O)OCc1ccc(CO[C@@H]2C[C@H](c3csc4ccccc34)C=C(C(=O)N3CCN(Cc4ccccc4)CC3)O2)cc1)NO,inactive
12,C[C@@H]1CN([C@H](C)CO)C(=O)c2cc(NC(=O)Cc3ccccc3)ccc2O[C@H]1CN(C)S(=O)(=O)c1ccccc1,inactive
13,C[C@@H]1CN([C@@H](C)CO)C(=O)c2cc(NS(=O)(=O)c3ccc(Cl)cc3)ccc2O[C@@H](C)CCCCO[C@H]1CN(C)C(=O)Cc1ccccc1,inactive
14,CC(C)NC(=O)N(C)C[C@@H]1Oc2c(NS(=O)(=O)c3ccc(Cl)cc3)cccc2C(=O)N([C@H](C)CO)C[C@@H]1C,inactive
15,Cc1ccc(S(=O)(=O)N(C)C[C@@H]2Oc3ccc(NC(=O)Nc4ccc(C(F)(F)F)cc4)cc3C(=O)N([C@H](C)CO)C[C@@H]2C)cc1,active
16,Cc1ccc(S(=O)(=O)Nc2ccc3c(c2)CC(=O)N([C@H](C)CO)C[C@H](C)[C@H](CN(C)C(=O)Nc2ccc(C(F)(F)F)cc2)O3)cc1,inactive
17,Cc1nc(N)sc1-c1ccnc(Nc2ccc(N3CCOCC3)cc2)n1,active
18,COc1ccc(S(=O)(=O)Nc2ccc3c(c2)C(=O)N([C@@H](C)CO)C[C@H](C)[C@@H](CN(C)S(=O)(=O)c2ccc(Cl)cc2)OCCCC[C@H](C)O3)cc1,active
19,C[C@@H]1CN([C@H](C)CO)S(=O)(=O)c2ccc(-c3cccc(C(=O)N(C)C)c3)cc2O[C@@H]1CN(C)C(=O)Cc1ccccn1,inactive
20,C[N+](C)(C)CCCCCCNC(=O)[C@H]1C[C@H]2C(=O)N3CCC[C@H]3C(=O)N2[C@H]1c1cccc(OCCO)c1,inactive
21,CCS(=O)(=O)NCC[C@@H]1CC[C@@H](NS(=O)(=O)c2ccccc2C)[C@H](CO)O1,inactive
22,C[C@H]1CN([C@@H](C)CO)C(=O)c2cccc(NC(=O)C3CC3)c2O[C@@H]1CN(C)Cc1ccc(Oc2ccccc2)cc1,inactive
23,COC(=O)[C@H](Cc1ccc(-n2cc(-c3ccc(C(=O)NO)s3)nn2)cc1)N1CC2=C[C@H]([C@@H](O)Cc3ccccc3)n3c(=O)n(C)c(=O)n3[C@@H]2[C@@H](C2CC2)O1,inactive

row,SMILES,cytotoxicity call
1,COc1ccc(S(=O)(=O)N2C[C@H](O)COC[C@@H]3O[C@H](CC(=O)NCCCN(C)C)CC[C@H]32)cc1,inactive
2,COc1ccc([Si](C)(C)[C@H]2[C@H](CCO)O[C@@]3(C(=O)N(Cc4ccc(N5C(=O)COc6ccccc65)cc4)c4ccccc43)[C@@H]2C)cc1,active
3,CO[C@@H]1CN(C)C(=O)c2cc(NS(=O)(=O)c3cn(C)cn3)ccc2OC[C@H](C)N(CC2CC2)C[C@@H]1C,inactive
4,C[N+](C)(C)CCCCNC(=O)[C@H]1C[C@H]2C(=O)N[C@@H](Cc3ccccc3)C(=O)N2[C@H]1c1cccc(OCCO)c1,inactive
5,C[C@@H]1CCCCO[C@H](CN(C)C(=O)NC2CCCCC2)[C@H](C)CN([C@@H](C)CO)C(=O)c2cc(NC(=O)Cc3ccccc3)ccc2O1,inactive
6,O=C1Nc2ccc(I)cc2C1=Cc1cc(Br)c(O)c(Br)c1,active
7,Cc1ccc(S(=O)(=O)N(C)C[C@@H]2Oc3c(NS(C)(=O)=O)cccc3C(=O)N([C@@H](C)CO)C[C@H]2C)cc1,inactive
8,O=C(C[C@@H]1CC[C@H](NS(=O)(=O)c2ccccc2)[C@H](CO)O1)NCc1ccncn1,inactive
9,O=c1cc(-c2ccccc2)oc2c(O)c(O)ccc12,active
10,O=C1O[C@H](c2ccccc2)[C@H](c2ccccc2)N2[C@H]1[C@@H](C(=O)N1CCCCCCC1)[C@]1(C(=O)Nc3ccc(C#CC4=CCCCC4)cc31)[C@H]2c1ccccc1OCCO,inactive
11,COc1ccc(NC(=O)Nc2cccc3c2O[C@@H](CN(C)Cc2ccc(C(=O)Nc4ccccc4N)cc2)[C@@H](C)CN([C@H](C)CO)C3=O)cc1,inactive
12,C=CCNC(=O)[C@H]1[C@@H]2C(=O)O[C@@H](c3ccccc3)[C@@H](c3ccccc3)N2[C@@H](c2ccccc2OCCO)[C@]12C(=O)N(C(=O)OCCOC)c1ccc(C#CC3(O)CCCCCC3)cc12,active
13,COc1cccc(-c2cn(CC[C@H]3CC[C@@H](NC(=O)CN(C)C)[C@H](CO)O3)nn2)c1,inactive
14,CC(=O)OCCNC(=O)c1cccnc1,inactive
15,Cc1ccc(S(=O)(=O)N(C)C[C@H]2OCCCC[C@H](C)Oc3ccc(NC(=O)Nc4cccc5ccccc45)cc3C(=O)N([C@@H](C)CO)C[C@@H]2C)cc1,inactive
16,C[C@@H]1CCCCO[C@H](CN(C)Cc2ccccc2)[C@H](C)CN([C@H](C)CO)C(=O)c2cc(NC(=O)Nc3ccc(F)cc3)ccc2O1,inactive
17,C[C@H]1CCCCO[C@H](CN(C)Cc2ccc(C(F)(F)F)cc2)[C@@H](C)CN([C@@H](C)CO)C(=O)c2cc(NC(=O)CCCN(C)C)ccc2O1,active
18,C[C@@H]1CN([C@H](C)CO)C(=O)c2cc(NC(=O)c3ccccc3)ccc2O[C@@H](C)CCCCO[C@H]1CN(C)Cc1ccc(Cl)c(Cl)c1,active
19,C[C@@H]1CN([C@@H](C)CO)C(=O)c2cccc(NC(=O)CCCCCC(=O)Nc3ccccc3N)c2O[C@@H]1CN(C)Cc1ccc(Cl)c(Cl)c1,inactive
20,C[C@@H]1CCCCO[C@@H](CN(C)Cc2ccc(C(F)(F)F)cc2)[C@H](C)CN([C@H](C)CO)C(=O)c2cc(NC(=O)CCC(F)(F)F)ccc2O1,inactive
21,C[C@H](CO)N1C[C@H](C)[C@H](CN(C)S(=O)(=O)c2ccc(F)cc2)Oc2ccc(NS(=O)(=O)c3ccccc3)cc2C1=O,inactive
22,C[C@H]1CCCCO[C@@H](CN(C)Cc2ccc(C(F)(F)F)cc2)[C@@H](C)CN([C@@H](C)CO)C(=O)c2cc(NS(=O)(=O)c3cccs3)ccc2O1,inactive

# From the antibiotic and cytotoxicity screens of Wong et al. (2023)
